# Laboratory results taken from PubChem BioAssay (Tox21).
# Records with an inconclusive call do not appear. A call without a number means that no potency is given here. The source made the active and inactive calls. Calls come from the whole dose curve; as a rule, active = well fitted curve in the direction sought with a large enough effect in the repeat runs; inconclusive = weak or mixed curves; inactive = no such curve, though single readings can be large; an effect the other way counts as inactive or inconclusive.
# Test: A CellTox Green Cytotoxicity Assay to monitor cytotoxicity in HEK293 cells - 0 hour (AID 1224869)
# Conditions: CellTox Green fluorescence; series mostly up to 76.8 µM
# Procedure, shortened: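 Real-time, in one plate: 600 HEK293 cells/well with dead-cell DNA dye, pinned compound after 5 h, 37 C incubation over 40 h; viable cells give no appreciable fluorescence.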
# Note: nearly all actives have a fitted effect of over 50% in size.
Compound,Potency,cytotoxicity
O=C1[C@@H]2[C@H]3CC[C@H](C3)[C@@H]2C(=O)N1CCCCN1CCN(c2ncccn2)CC1,inactive,
Cc1ccc2c(c1)CCCN2,inactive,
O=C(NC(Cc1cc(=O)[nH]c2ccccc12)C(=O)O)c1ccc(Cl)cc1 (centres undefined),inactive,
CC(C)(C)C1(CCc2ccc(Cl)cc2)CO1 (centres undefined),inactive,
CSCC[C@H](NC(=O)[C@H](Cc1c[nH]c2ccccc12)NC(=O)CCNC(=O)OC(C)(C)C)C(=O)N[C@@H](CC(=O)O)C(=O)N[C@@H](Cc1ccccc1)C(N)=O,inactive,
O=CNNC=O,inactive,
O=C(O)CNC(=O)c1ccccc1I,inactive,
COc1cc(C(C)=O)ccc1OCCCN1CCC(c2noc3cc(F)ccc23)CC1,inactive,
CC(C)(C(=O)c1cccnc1)c1cccnc1,inactive,
Cc1ccc(S(=O)(=O)NC(=O)NC2CCCCC2)cc1,inactive,
COC(=O)Nc1nc2ccc(C(=O)C3CC3)cc2[nH]1,inactive,
O=S(=O)(O)CO,inactive,
FC(F)(F)C(F)(F)C(F)(F)C(F)(F)CCI,inactive,
C=CCOC(=O)COCCC(C)C,inactive,
CCCCCCCCCCCCCCN(C)C,,-21.7% [at 15.8 µM] (inactive)
CCCCCCCCCCCCCCCC(=O)OCC,inactive,
COc1ccc(CCN(C)CCCN2CCc3cc(OC)c(OC)cc3CC2=O)cc1OC,inactive,
CCCC(=O)OC(=O)CCC,inactive,
CC[C@H]1OC(=O)[C@H](C)[C@@H](O[C@H]2C[C@@](C)(OC)[C@@H](O)[C@H](C)O2)[C@H](C)[C@@H](O[C@@H]2O[C@H](C)C[C@H](N(C)C)[C@H]2O)[C@](C)(O)C[C@@H](C)CN(C)[C@H](C)[C@@H](O)[C@]1(C)O,inactive,
CCCCCCCCCCCCCOC(=O)CCSCCC(=O)OCCCCCCCCCCCCC,,6.82% [at 15.8 µM] (inactive)

# Test: qHTS RealTime-Glo MT Cell Viability Assay in HepG2 cells - 40 hour (AID 1224870)
# Conditions: RealTime-Glo luminescence; series mostly up to 76.8 µM
# Procedure, shortened: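 HepG2 cells mixed with RealTime-Glo MT reagents (NanoLuc plus cell-permeant prosubstrate) were seeded at 600 cells/well, incubated 5 h at 37 C/5% CO2, then pinned with compounds in DMSO; nonlytic luminescence tracked viability during 40 h treatment.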
Compound,Potency,"activity change, negative = cytotoxic"
O=C1[C@@H]2[C@H]3CC[C@H](C3)[C@@H]2C(=O)N1CCCCN1CCN(c2ncccn2)CC1,inactive,
Cc1ccc2c(c1)CCCN2,inactive,
O=C(NC(Cc1cc(=O)[nH]c2ccccc12)C(=O)O)c1ccc(Cl)cc1 (centres undefined),inactive,
CC(C)(C)C1(CCc2ccc(Cl)cc2)CO1 (centres undefined),inactive,
CC(C)(O)CCc1ccccc1,inactive,
Cc1ccc(N(CCO)CCO)cc1,inactive,
CSCC[C@H](NC(=O)[C@H](Cc1c[nH]c2ccccc12)NC(=O)CCNC(=O)OC(C)(C)C)C(=O)N[C@@H](CC(=O)O)C(=O)N[C@@H](Cc1ccccc1)C(N)=O,inactive,
O=CNNC=O,inactive,
O=C(O)CO,inactive,
CCOc1ncc(F)c(=O)[nH]1,inactive,
O=C(O)CNC(=O)c1ccccc1I,inactive,
Cc1cc(CCC(=O)OCCOCCOCCOC(=O)CCc2cc(C)c(O)c(C(C)(C)C)c2)cc(C(C)(C)C)c1O,inactive,
COc1cc(C(C)=O)ccc1OCCCN1CCC(c2noc3cc(F)ccc23)CC1,inactive,
Nc1ccn([C@H]2CS[C@@H](CO)O2)c(=O)n1,inactive,
CC(C)(C(=O)c1cccnc1)c1cccnc1,inactive,
C[C@@H]1C[C@H]2[C@@H]3CCC4=CC(=O)C=C[C@]4(C)[C@@]3(F)[C@@H](O)C[C@]2(C)[C@@]1(O)C(=O)COP(=O)(O)O,inactive,
Cc1ccc(S(=O)(=O)NC(=O)NC2CCCCC2)cc1,inactive,
COC(=O)Nc1nc2ccc(C(=O)C3CC3)cc2[nH]1,inactive,
O=S(=O)(O)CO,inactive,
FC(F)(F)C(F)(F)C(F)(F)C(F)(F)CCI,inactive,

Compound,Potency,"activity change, negative = cytotoxic"
CCCCCCOC(=O)CCCCC,inactive,
O=C(O)CCC(=O)c1ccc(-c2ccccc2)cc1,inactive,
CCC(CO)(CO)CO,inactive,
C=CCOC(=O)COCCC(C)C,inactive,
CCOC(=O)C(C)O (centres undefined),inactive,
CCCCCCCC/C=C/C(=O)O,inactive,
CCCCCCC(CO)CCCC (centres undefined),inactive,
Nc1nc(-c2ccc([N+](=O)[O-])cc2)cs1,inactive,
COC(OC)OC,inactive,
O=c1[nH]c2cc(C(F)(F)F)c(N3CCOCC3)cc2n(CP(=O)(O)O)c1=O,inactive,
CCCCCCCCCCCCCCN(C)C,,10.3% [at 15.8 µM] (inactive)
CCC(Cl)CC(Cl)C(Cl)C(Cl)C(Cl)C(C)Cl (centres undefined),,-0.479% [at 15.8 µM] (inactive)
CCCCCCCCCCCCCCCC(=O)OCC,inactive,
COc1ccc(CCN(C)CCCN2CCc3cc(OC)c(OC)cc3CC2=O)cc1OC,inactive,
CCCCC[C@H](O)/C=C/[C@H]1[C@H](O)CC(=O)[C@@H]1C/C=C\CCCC(=O)O,inactive,
CCCC(=O)OC(=O)CCC,inactive,
CC[C@H]1OC(=O)[C@H](C)[C@@H](O[C@H]2C[C@@](C)(OC)[C@@H](O)[C@H](C)O2)[C@H](C)[C@@H](O[C@@H]2O[C@H](C)C[C@H](N(C)C)[C@H]2O)[C@](C)(O)C[C@@H](C)CN(C)[C@H](C)[C@@H](O)[C@]1(C)O,inactive,
NC(=O)CCCCC(N)=O,inactive,
CCCCCCCCCCCCCOC(=O)CCSCCC(=O)OCCCCCCCCCCCCC,,6.27% [at 15.8 µM] (inactive)
